Assay results as given in PubChem BioAssay (Tox21).
Results filed as inconclusive are left out. Entries that show only a call come without a potency. Active and inactive are the calls of the source. The call rests on the fitted dose curve; in most records, active means well fitted cell-killing curve with a large enough effect in the repeat runs; inconclusive means weak or mixed curves; inactive means flat fitted curve, though single readings scatter.

Test: qHTS assay to identify small molecule antagonists of the estrogen related receptor (ERR) signaling pathway from Tox21 library - cell viability counter screen (AID 1224834); further: nearly all actives have a fitted effect of over 30% in size
Conditions: ERR reporter cells viability, CellTiter-Fluor, 17.5 h; series mostly up to 92.4 µM
Description: National Center for Advancing Translational Sciences [NCATS]
NIH Chemical Genomics Center [NCGC]
U.S. Environmental Protection Agency [EPA]
National Institutes of Environmental Health Sciences [NIEHS]
National Toxicology Program [NTP]
U.S. Food and Drug Administration [FDA]
Estrogen related receptors (ERRs), the first orphan nuclear receptors discovered, play an important role in the control of cellular energy metabolism. ERRs are required for high-energy production in response to the environmental challenges. ERR-alpha was also identified as an adverse marker for breast cancer progression; ERR-alpha-positive tumors have a poor prognosis. To screen and to identify environmental compounds that perturb the ERR signaling pathways could provide valuable information for potential therapeutic or preventive measures in the treatment of metabolic disease. To differentiate true ERR antagonists or agonist from cytotoxic substances, the assay is multiplexed with cell viability assay.
Tox21 Assay Protocol Summary:
The ERR cells were dispensed at 2,000 cells/5 ul/well in 1536-well white plates using a Multidrop dispenser. After the assay plates were incubated at a 37 C/5% CO2 incubator for 6 hours, 23 nL of compounds dissolved in DMSO, positive and negative controls or DMSO only was transferred to the assay plate by a pin tool. The plates were incubated at 37 C for 17.5 hours. 1 ul/well of CellTiter-Fluor reagent was added into the assay plates using a Flying Reagent Dispenser. After 30-minute incubation at 37 C/5% CO2, the fluorescence intensity in the plates was measured using a ViewLux plate reader.
Potency means the concentration at half of the fitted maximal effect.

SMILES | Potency
Cc1ccc2sc3cccc(C)c3c2c1 | inactive
CCCCCCCCCCCCCCCCCCNC(=O)OC1CCN(C(=O)OC[C@H](COC(=O)N(Cc2cccc[n+]2CC)C(=O)c2ccccc2OC)OC)CC1 | 26.6 µM (active)
Oc1ccc(Cl)cc1C1CCCC1 | inactive
CCOC(=O)[C@H](C)O | inactive
CCN(CC)c1ccc(N=Nc2ccccc2)cc1 | 24.3 µM (active)
c1ccc(C[P+](c2ccccc2)(c2ccccc2)c2ccccc2)cc1 | 21.7 µM (active)
CCOC=C(C(=O)OCC)C(=O)OCC | inactive
Cc1c[nH]c(=O)[nH]c1=O | inactive
CC/C(=C(/c1ccc(O)cc1)c1ccc(OCCN(C)C)cc1)c1ccccc1 | 32 µM (active)
CCN(CC)c1ccc2c(c1)Oc1cc(N(CC)CC)ccc1C21OC(=O)c2ccccc21 | 6.68 µM (active)
CN1CCN(CCCN2c3ccccc3Sc3ccc(Cl)cc32)CC1 | 29.8 µM (active)
CCNc1nc(NC(C)(C)C)nc(OC)n1 | inactive
CN[C@H]1CC[C@@H](c2ccc(Cl)c(Cl)c2)c2ccc(S(N)(=O)=O)cc21 | 68.6 µM (active)
N#CCCOCCC#N | inactive
CSc1ccc(O)cc1C | inactive
CC(=O)CC(N)=O | inactive
O=C1CCC/C=C\CCCCCCCCCC1 | inactive
Cn1ccnc1 | inactive
CCC1(C)C(=O)N(Cl)C(=O)N1Cl (stereo not given) | inactive
NC(=O)C1CO1 (stereo not given) | inactive

SMILES | Potency
C=C1CC[C@H]2O[C@]2(C)CC[C@@H]2[C@@H]1CC2(C)C | inactive
CC(C)C(=O)C(C)C | inactive
c1ccc2cc3c4ccccc4c4ccccc4c3cc2c1 | inactive
CN1CCN(C)CC1 | inactive
CC(C)=NNC(N)=S | inactive
Clc1ccc2c(Cl)ccnc2c1 | inactive
CC(C)=CCC[C@H](C)CC=O | inactive
Cc1cc(F)ccc1-c1cc(N2CC[C@@H](O)[C@H]2CO)ncc1N(C)C(=O)C(C)(C)c1cc(C(F)(F)F)cc(C(F)(F)F)c1 | 42.6 µM (active)
C=C(C)C1CCC(C)CC1O (stereo not given) | inactive
c1ccc2occc2c1 | inactive
CN1CCN(c2ccccc2/C=C2\SCCN(c3ccc(Cl)c(Cl)c3)C2=O)CC1 | 54.5 µM (active)
COc1cc(OC)nc(NC(=O)NS(=O)(=O)Nc2ccccc2C(=O)N(C)C)n1 | inactive
CO[Si](OC)(c1ccccc1)c1ccccc1 | inactive
Cc1cccc(C)c1C | inactive
CCSCC | inactive
CCN(CCC#N)c1ccc(N=Nc2ccc([N+](=O)[O-])cc2)cc1 | inactive
O=C(Nc1ccccc1)c1cc(Cl)ccc1O | 15.4 µM (active)
NC(=O)c1ccccc1Cl | inactive
CCCCCN=C(N)N/N=C/c1c[nH]c2ccc(OC)cc12 | 26.6 µM (active)
CCOC(=O)OC(=O)OCC | inactive
